According to PubChem BioAssay (NCI):
Compounds without any hit were thinned out: in the full panel of roughly 83,000, 20% have a hit.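 96-well plates, one dose, 48 hours. Percent growth reported; active if below 10.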 Values without a mark were called inactive. Calls of active or inactive are those of the source.

What was measured:
Experiment in all cases: NCI-60 one-dose screen, 48 h (100 = growth as untreated, 0 = no growth, -100 = all killed)
Conditions in all cases: 10 µM unless noted
[1] = tested on: DU-145 prostate
[2] = tested on: K-562 leukemia
[3] = tested on: MDA-MB-231 breast
[4] = tested on: RXF 393 renal
[5] = tested on: SF-268 CNS
[6] = tested on: SF-295 CNS
[7] = tested on: SF-539 CNS
[8] = tested on: UACC-257 melanoma
[9] = tested on: M14 melanoma
[10] = tested on: MALME-3M melanoma

SMILES	growth [1]	growth [2]	growth [3]	growth [4]	growth [5]	growth [6]	growth [7]	growth [8]	growth [9]	growth [10]
NC(=O)c1cc(I)ccc1NC(=O)COc1ccc(Cl)cc1Cl	111%	31.5%	107%	99.3%	97.5%	90.2%	97%	89.6%	81.5%	
CCN(c1ccc(C(=O)N2CCN(c3ccccc3)CC2)cc1)S(C)(=O)=O	108%	96.4%	119%		98.7%		103%		104%	94.2%
Cn1c2ccccc2c2nn(C(=O)c3ccccc3)c(=O)nc21	118%	112%	120%	101%	111%	98.2%	106%	118%	104%	
COc1c(Cl)ccc2c(-c3nc4cc(Cl)c(F)cc4s3)cc(=O)oc12	97.1%	64.9%	65%	92.3%	29.5%	97.7%	90%	91.6%	95.5%	
Oc1ccc2ccccc2c1C1NN=C(c2ccccc2)S1 (stereo unspecified)	21.1%	18.6%	38.7%	67%	20.9%	-8.68% (active)	12%	-6.81% (active)	-8.91% (active)	
COc1cccc(OC(=O)c2ccccc2)c1OC(=O)c1ccccc1	87.7%	37.4%	75.4%	86.3%	72.4%	83.6%	92%	87%	47.5%	
CCN1CCN(C(=S)SCC(=O)Nc2nc3ccc(OC)cc3s2)CC1	106%	91.8%	98%	92.5%	92.5%	121%	109%	117%	112%	
CCSc1nnc2c3cc(Br)ccc3n(C)c2n1	119%	118%	93.3%	116%	107%	93.7%	106%	105%	98.4%	
Cc1ccc(C(=O)Nc2ccccc2N)cc1	73.5%	62.5%	69.7%	84.6%	69.6%	62.5%	68.1%	68%	77.5%	
C=C(C)COC(=O)c1ccccc1C(=O)OCC1(C)CO1 (stereo unspecified)	104%	110%	103%	117%	93.6%	91.9%	101%	101%	96.5%	
CS(=O)(=O)Nc1cccc(C(=O)NCc2ccc(N3CCOCC3)cc2)c1	103%	92.4%	121%		97.9%		103%		99.2%	111%
CCC12CCC3c4ccc(O)cc4CCC3C1CC(O)C2O (stereo unspecified)	103%	23.7%		98.6%	103%	58.1%	80.6%	67.4%	55%	70.1%
CC(=O)OC[C@H](O)[C@@]1(O)CC[C@H]2[C@@H]3CCC4=CC(=O)CC[C@]4(C)[C@H]3[C@@H](O)C[C@@]21C	93.7%	89.5%		134%	97.1%	111%	100%	110%	104%	95.8%
COc1ccc(NC(=O)COc2ccccc2)c(C(N)=O)c1	23%	9.36% (active)	44.1%	2.95% (active)	50.7%	13.3%	-46.8% (active)	61.7%	3.47% (active)	
O=c1[nH]c(=S)[nH]c(=O)n1Cc1cccc2ccccc12	116%	90.1%	106%		107%	77.4%	103%		104%	97.3%
CC(=O)Nc1ccc(S(=O)(=O)N/N=C\c2ccc(Cl)c(Cl)c2)cc1	110%	116%	110%	123%	100%	108%	111%	103%	102%	

SMILES	growth [1]	growth [2]	growth [3]	growth [4]	growth [5]	growth [6]	growth [7]	growth [8]	growth [9]	growth [10]
COc1ccc(Nc2nc(NCCNc3ccnc4cc(Cl)ccc34)nc(N3CCOCC3)n2)cc1	67.7%	6.77% (active)	25.2%		58.3%		38.1%		19.9%	-80.2% (active)
Cc1ccc(S(=O)(=O)N2C/C(=C\c3cc(F)cc(F)c3)C(=O)/C(=C/c3cc(F)cc(F)c3)C2)cc1	-61.3% (active)	2.14% (active)	-29.7% (active)		-40.6% (active)		-39.6% (active)		-50.1% (active)	-62.9% (active)
N#CCCN1CCN(CCC#N)C1=S	110%	109%	99.6%	124%	99.4%	93.3%	101%	99.8%	96.6%	
COC(=O)/C=C1/CCC2C3CCC4=CC(=O)C(Br)CC4(C)C3C(=O)CC12C (stereo unspecified)	75%	48.9%	78%	59.9%	95.6%	95.4%	97.4%		59.9%	
COc1cc(NC(=O)COc2ccccc2)c(C(N)=O)cc1OC	23.6%	7.84% (active)	51.2%	6.01% (active)	53.4%	7.73% (active)	-23.9% (active)	51.3%	16.8%	
COc1ccc(CSc2nc3cc(OC)c(OC)cc3c(=O)n2-c2ccc(Cl)cc2)cc1	109%	93%	99.9%		101%		95.9%		106%	107%
O=C(Nc1ccccc1O)c1ccc(NS(=O)(=O)c2cccc3cccnc23)cc1	49.1%	23.8%	64%	69.8%	44%	62.9%	41.4%	26.8%	41.1%	
O=c1nc(NO)[nH]c(=O)n1Cc1ccc(F)cc1	114%	98.1%	122%		104%		102%		107%	103%
CC(=O)c1cc(C)c(OC(=O)c2ccccc2)c(C)c1	102%	85.7%	94.6%	98.9%	107%	107%	100%		105%	
Cn1c2ccccc2c2nn(Cc3ccccc3)c(=O)nc21	113%	109%	103%	103%	103%	97.4%	99.7%	101%	104%	
CN1CCN(CCCn2c3c(sc4ncccc43)c(=O)n3nnc(-c4ccccc4)c23)CC1	-18.2% (active)	1.27% (active)	-83.5% (active)	75.3%	91%	98.6%	-96% (active)	99.2%	78.4%	
CN1CCN(c2nc(-c3ccncc3)nc3sc4c(c23)CCCCCC4)CC1	91%	35.5%	49.2%		61.2%	57.2%	54.4%		105%	76.8%
CC1SC(c2ccc(Cl)cc2)N(CCc2cccs2)C1=O (stereo unspecified)		7.81% (active)	-4.43% (active)	-35.7% (active)	14.3%	-2.2% (active)	-49.7% (active)	-28.7% (active)	-12.8% (active)	-32.8% (active)
Clc1ccc(C2=Nc3cccc4cccc(c34)N2)cc1Cl	110%		97.4%	-5.75% (active)		112%	108%	93.6%	103%	102%
COC(=O)c1cc(-c2ccc(C)cc2)n(C(=O)CSc2nc3sc(C(N)=O)c(C)c3c(=O)n2Cc2ccccc2)n1	102%	101%		106%	108%	109%	104%	106%	102%	
